Bioassay records as filed in PubChem BioAssay.
A selection: hits, their analogues and other compounds. The true share with any hit is near 3.1%.
PI4K2A inh = inhibitors of human PI4K2A | actives 0.13% (n = 420,000) | Q9BTU6 | activity change, negative = inhibition, % at 76.9 µM | AID 1346378 | purified PI4K2A, ADP-Glo luminescence, 1 h; hits give low values; in the data active = activity change below about -50%; inconclusive = mostly about -30% to -49%;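 note: -100% = wells without enzyme as full effect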
Target sequence (Q9BTU6 whole entry, looked up): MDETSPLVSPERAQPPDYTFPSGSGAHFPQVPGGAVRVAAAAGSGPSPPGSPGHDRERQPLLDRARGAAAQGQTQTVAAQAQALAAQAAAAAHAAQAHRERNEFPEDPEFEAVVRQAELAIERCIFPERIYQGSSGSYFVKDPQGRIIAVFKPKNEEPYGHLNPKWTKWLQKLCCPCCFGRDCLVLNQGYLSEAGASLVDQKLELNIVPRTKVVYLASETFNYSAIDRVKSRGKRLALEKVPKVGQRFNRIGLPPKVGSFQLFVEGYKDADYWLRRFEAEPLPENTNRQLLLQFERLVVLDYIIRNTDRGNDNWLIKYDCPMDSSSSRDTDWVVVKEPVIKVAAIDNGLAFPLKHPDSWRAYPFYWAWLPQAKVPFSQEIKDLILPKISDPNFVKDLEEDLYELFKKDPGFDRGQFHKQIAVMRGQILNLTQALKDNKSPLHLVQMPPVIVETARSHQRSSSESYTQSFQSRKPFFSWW
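In this quantitative HTS, ADP production by PI4K2A was quantified luminescently after 1 h at ambient temperature; 100 microM adenosine served as plate-quality control.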
PLK1 PBD block = inhibitors of human PLK1 polo-box domain binding | actives 2.8% (n = 360,000) | P53350 | Potency, µM, inactives show max response, negative = inhibition, actives largely listed as inhibitors | Plk1 PBD binding of FITC phosphopeptide, fluorescence polarization; note: potency is the fitted concentration of half-maximal effect; series mostly up to about 57 µM; % is set by controls: 0 for no effect and ±100 for the full control effect; nearly all actives have a fitted effect of over 65% in size
GCN5L2 inh-1 = blocks human GCN5L2 histone acetyltransferase; Q92830; GCN5L2 HAT assay, ThioGlo1 CoA-SH fluorescence; Potency, µM (titrated, usually from 58.9 µM), for the others: top-dose activity change, negative = inhibition, hits mostly inhibitors; actives 0.21% (n = 390,000); AID 504327; note: potency is the fitted concentration of half-maximal effect; % is set by controls: 0 for no effect and ±100 for the full control effect
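ThioGlo1-coupled HAT assay: 20nM GCN5L2, 70uM acetyl-CoA, 75uM H3(1-25) peptide, pH 7.5. Fluorescence read at 340/540nm at start and after 20 min at room temperature.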
GLS inh = inhibitors of human glutaminase (GLS); O94925; GLS enzymatic activity, qHTS titration; Potency, µM (doses to about 45.5 µM), inactives show at the highest dose activity change, negative = inhibition, most hits filed as inhibitors; actives 0.21% (n = 410,000); AID 624170; note: potency is the fitted concentration of half-maximal effect; % is set by controls: 0 for no effect and ±100 for the full control effect
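Read-out is an Amplex red fluorescence increase coupled through glutamate oxidase and HRP, measured before and after 30 min room-temperature incubation. hKGA is in 45 mM KH2PO4 (pH 8.2) with 0.02% Tween-20; glutamine added as 1mM solution.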
VDR inh = inhibitors of human vitamin D receptor; VDR-SRC2-3 peptide fluorescence polarization, 2 h; Potency, µM, for inactives: max response, negative = inhibition, hits mostly inhibitors; actives 0.93% (n = 400,000); AID 504847; note: potency is the fitted concentration of half-maximal effect; % is set by controls: 0 for no effect and ±100 for the full control effect
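After 23 nl compound addition and a short centrifugation, plates sat for 2 hours at ambient temperature; polarization of fluorescence then indicated loss of VDR binding to peptide SRC2-3.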
GCN5L2 inh-2 = human KAT2A HAT inhibition, hit confirmation; shares compounds with GCN5L2 inh-1; GCN5L2 HAT, ThioGlo1 CoA fluorescence, 20 min; Potency, µM, usual class: inhibitors; actives 70% (n = 140); AID 588347
Active calls of the source: *; ? = inconclusive; / = not tested or not shown; [ ] = remark or other dose. Unless noted, calls come from the whole dose curve; as a rule, active = well fitted curve in the direction sought with a large enough effect; inconclusive = small, poorly fitted or top-dose-only effect, or another doubt; inactive = no such curve, though single readings can be large; an effect the other way counts as inactive or inconclusive.

SMILES	PI4K2A inh	PLK1 PBD block	GCN5L2 inh-1	GLS inh	VDR inh	others
OCCN1CCN(C(=S)c2ccc(Cl)cc2)CC1	-5	6.7µM*	-3%	7%	?
CCN(CC)S(=O)(=O)c1ccc(NS(=O)(=O)c2ccc(F)cc2)cc1	7	-7%	-5%	15%	53%
O=C(COC(=O)c1c2c(nc3ccccc13)/C(=C/c1ccco1)CC2)NC1CCCC1	?	?	13µM*	18µM*	-7%	GCN5L2 inh-2=7.3*
CCOc1ccc2nc(N3CCN(C(=O)c4ccc5c(c4)CCCC5)CC3)sc2c1	5	/	5%	-11%	16%
O=C(O)c1cc(-c2ccc(-c3c(-c4ccc5c(c4)OCO5)noc3-c3ccsc3)cc2)nc2ccccc12	0	17µM*	20µM*	4%	?	GCN5L2 inh-2=16*
Nc1ccc(-c2nc3cc(N)ccc3n2CCO)cc1	-2	-14%	?	19%	-9%	GCN5L2 inh-2=18*
Cc1ccc(F)c(NC(=O)/C(C#N)=C(\O)c2ccc(C(C)(C)C)cc2)c1	-10	30µM*	?	16%	?
O=C(CCS(=O)(=O)c1ccccc1)Nc1cc(Cl)ccc1F	0	/	/	/	/
O=C(/C=C/c1ccco1)Nc1scc(-c2ccccc2)c1C(=O)O	-10	?	?	19%	-15%	GCN5L2 inh-2=?
Cc1cc(N2C(=O)C(O)=C(C(=O)c3cc4ccccc4o3)C2c2cccc(Br)c2)no1 (centres undefined)	-2	27µM*	?	?	?	GCN5L2 inh-2=?
O=C(CNC(=O)c1ccccc1)OCC(=O)c1cccc2ccccc12	/	/	/	/	0%
CCC[C@H]1[C@@H](NC(=O)NCC)CC[C@@]23CCCN2C(=O)CCC[C@@H]13	7	/	/	/	/
NCCN1CCN(S(=O)(=O)c2ccc3c(c2)CCN3C(=O)C2CCC2)CC1	2	/	/	/	/
COc1ccc(CCNC[C@H](O)COc2cccc(C)c2)cc1OC	/	/	/	0%	/
COc1cccc2c1NC(C(=O)O)C1CC=CC21 (centres undefined)	-21	27µM*	11µM*	2.8µM*	-18%	GCN5L2 inh-2=?
COC(=O)c1cccc(-n2sc3ccccc3c2=O)c1	-12	2.7µM*	1.6µM*	11µM*	?
CC(=O)NC(=S)Nc1sc2c(c1C(N)=O)CCC(C)C2 (centres undefined)	4	-22%	20µM*	-11%	15%	GCN5L2 inh-2=32*
C=CS(=O)(=O)N(Cc1nnn(Cc2ccccc2)c1Br)[C@@H](CC(C)C)C(=O)OC	4	/	/	/	/
CC(C)(C)c1nn(-c2ccccc2)c2[nH]c(=O)c(CNCc3ccco3)cc12	-7	-21%	6%	-4%	14%
O=C(Nc1ccc(-c2nc3ccccc3s2)c(O)c1)C1=COCCO1	-4	-15%	25µM*	-12%	?	GCN5L2 inh-2=23*
Cn1c(=O)c2[nH]c(SCC(=O)N3CCN(c4cccc(C(F)(F)F)c4)CC3)nc2n(C)c1=O	0	/	/	/	/
COc1cc(C(=S)N2CCOCC2)cc(OC)c1OC(=O)c1ccc(F)cc1	0	12µM*	-7%	-14%	?
CN(C(=O)CSc1nc2ccc(NC(=O)CCc3ccccc3)cc2s1)c1ccccc1	1	/	-13%	6%	1%
CCOc1ccc(-n2c(C)cc(/C=C3/C(=N)N4C(=NC3=O)SN=C4S(C)(=O)=O)c2C)cc1	1	19µM*	32µM*	19%	?	GCN5L2 inh-2=?
COc1ccc2c(Sc3ccc(Cl)cc3)c(C(=O)N3CCCCC3)[nH]c2c1	4	/	-5%	18%	4%
SMILES	PI4K2A inh	PLK1 PBD block	GCN5L2 inh-1	GLS inh	VDR inh	others
O=C(CCc1ccccc1)N[C@H]1[C@@H](OC(=O)c2cnccn2)CCC[C@]12C(=O)N(Cc1ccccc1)c1ccccc12	-3	/	/	/	/
COCCNC(=O)CSc1nc2nn(-c3ccccc3)c(=O)c-2c2n1CCCCC2	-2	24µM*	0%	19%	2%
CCOC(=O)c1c(-c2ccccc2)csc1NC(=O)c1cc(-c2cccc(Cl)c2)on1	-2	/	-14%	2%	?
Cc1nc2ccc(NC(=O)c3cc([N+](=O)[O-])cc([N+](=O)[O-])c3Cl)cc2s1	-20	2.7µM*	?	-18%	?	GCN5L2 inh-2=8.1*
COc1ccc(CCn2c(C)c(C(C)=O)c3cc(OC(=O)c4ccco4)ccc32)cc1OC	6	24µM*	0%	1%	4%
Cc1cc(C)c2nc(SCC(=O)Nc3ccccc3N3CCOCC3)c(C#N)cc2c1	1	30µM*	/	3%	-8%
CCN(CC)C(=O)c1cc2c(=O)n3ccccc3nc2s1	-7	-3%	-10%	-3%	-11%
COC(=O)c1ccc(NC(=O)c2c(Br)cnn2C)cc1	4	24µM*	-5%	-12%	?
COc1ccc(NC(=O)C(C)Sc2ccccc2)cc1 (centres undefined)	1	0%	-7%[0.501 µM]	9%	0%
C[C@]12O[C@H]1[C@@H](O)C(Br)=C(CO)[C@H]2O	/	/	/	/	2%
O=C1CS(=O)(=O)N(Cc2cccc(F)c2)c2ccc(Br)cc21	-4	-9%	-28%	27%	1%
CS(=O)(=O)c1ccc(-n2nnc3ccccc32)c([N+](=O)[O-])c1	-9	-7%	-2%	-6%	-1%
O=[N+]([O-])C(=C1Nc2ccccc2N1)C(Cl)=C(Cl)Cl	-5	-16%	35µM*	3%	?	GCN5L2 inh-2=23*
O=C(COC(=O)c1cccnc1Cl)c1ccc(F)cc1	-7	-1%	-4%	1%	12%
COc1ccc2c(C(=O)NCCCCO)c(-c3ccc(S(C)(=O)=O)cc3)sc2c1	-6	-30%	?	3%	0%	GCN5L2 inh-2=36*
CCOC(=O)N1CCN(Cc2c(O)ccc3ccccc23)CC1	61	11µM*	-7%	-1%	?
CC1CCCC(NC(=O)CCC(=O)c2ccc(F)cc2)C1C (centres undefined)	8	24µM*	-4%	-5%	-18%
COc1ccccc1NC(=O)c1cc2c(n(-c3ccc(C)cc3)c1=O)CC(C)(C)CC2=O	0	/	6%	-2%	-10%
